Here are results for 25 compounds from PubChem BioAssay (NCI).

Compounds without any hit were thinned out: in the full panel of roughly 83,000, 20% have a hit.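 The test compound was applied at a single concentration to cells in 96-well plates for 48 hours, and percent growth was recorded.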 Unmarked numbers belong to inactive results. The source made the active and inactive calls. How the source made its calls: active means growth percent below 10; inactive means the rest.

Common to all, as to experiment: NCI-60 one-dose screen, 48 h (100 = growth as untreated, 0 = no growth, -100 = all killed)
One test deals with BT-549 breast. The note with it: 10 µM unless noted.
The subject of another test is MDA-MB-435 melanoma. The settings on record: 10 µM unless noted.
Another test relates to SW-620 colon. The settings on record: 10 µM unless noted.
The next test has as its system MCF7 breast. The settings on record: 10 µM.
Another test deals with HCT-116 colon. The settings on record: 10 µM unless noted.
A further test relates to HCC-2998 colon. The note with it: 10 µM unless noted.
The subject of the next test is KM12 colon. The settings on record: 10 µM unless noted.

Take `CCOC(=O)c1cc2c(n1Cc1ccccc1)-c1oncc1CCC2`: the growth with BT-549 breast was 101%; with MDA-MB-435 melanoma, -7.87% (active); in the test with SW-620 colon, 43%; in the test on MCF7 breast it was 45.8%; in the test on HCT-116 colon, 64.7%; in the test with HCC-2998 colon, 87.5%. Further, the growth in the test on KM12 colon is 56.1%.
`COc1cc(/C=C/C(=O)c2ccc(Cl)cc2)cc(CN2CCCCC2)c1O`: the growth in the test on BT-549 breast was 91.2%; in the test with MDA-MB-435 melanoma, 74%; in the test with SW-620 colon, 88.6%; with MCF7 breast, 48.1%; in the test with HCT-116 colon it was 82.1%; with HCC-2998 colon, 95.5%. Also, the growth in the test with KM12 colon was 72.6%.
As to `COc1ccc(S(=O)(=O)N(Cc2ccc3c(n2)C=CC(C)(C)O3)C2CCC2)cc1OC`, the growth is -25.2% (active) with BT-549 breast; -34.7% (active) in the test with MDA-MB-435 melanoma; 3.81% (active) in the test on SW-620 colon; 2.14% (active) with MCF7 breast; -5.68% (active) in the test on HCT-116 colon; -1.63% (active) with HCC-2998 colon. Moreover, in the test on KM12 colon, the growth was -1.42% (active).
Turning to `CC(C)[C@H](NC(=O)Cn1cc(C(=O)O)nn1)C(=O)O`, the growth in the test on BT-549 breast is 104%; with MDA-MB-435 melanoma, 98.8%; in the test on SW-620 colon, 108%; with MCF7 breast it was 97.1%; in the test on HCT-116 colon it was 102%; in the test on HCC-2998 colon, 107%. Besides, the growth with KM12 colon is 103%.
In the case of `COc1ccc(CSc2nnc(SCC(=O)Nc3ccc(Cl)cc3)s2)cc1`, the growth is 69% in the test on BT-549 breast; 67.2% with MDA-MB-435 melanoma; 52% in the test with SW-620 colon; 63.8% with MCF7 breast; 70.8% with HCT-116 colon; 72.6% in the test on HCC-2998 colon. Also, the growth in the test on KM12 colon was 44.8%.
In the case of `O=C1/C(=C\c2ccc[nH]2)c2ccccc2N1c1ccccc1`, the growth in the test on BT-549 breast is 78.9%; in the test with MDA-MB-435 melanoma it was 108%; with SW-620 colon it was 97%; in the test with MCF7 breast, 19.5%; in the test with HCT-116 colon, 95.1%; in the test with HCC-2998 colon, 93.6%. Moreover, in the test on KM12 colon, the growth is 95.7%.
On to `CCOC(=O)C1=CN(C)C=C(C(=O)OCC)C1c1cc(Br)c(OCC)c(OC)c1`, for which the growth is 84.9% in the test on BT-549 breast; 15.6% in the test on MDA-MB-435 melanoma; 48.6% in the test on SW-620 colon; 14.7% with MCF7 breast; 43.9% in the test on HCT-116 colon; -16.5% (active) in the test on HCC-2998 colon. The growth in the test on KM12 colon was 48.4%.
Turning to `OC(CNC1CCCCC1)Cn1c2ccc(I)cc2c2cc(I)ccc21` (stereo not given), the growth is 85.9% in the test with BT-549 breast; 66.9% with MDA-MB-435 melanoma; 79.5% in the test with SW-620 colon; 69.9% in the test on MCF7 breast; 65.2% in the test on HCT-116 colon; 94.3% in the test with HCC-2998 colon. The growth in the test on KM12 colon is 74.5%.
As for `Fc1ccc(Oc2ccc(Nc3ncnc4onc(-c5ccccc5)c34)cc2)cc1`, the growth is 78.6% in the test on BT-549 breast; 103% in the test with MDA-MB-435 melanoma; 95% in the test with SW-620 colon; 94.5% in the test with MCF7 breast; 99.1% in the test on HCT-116 colon; 105% in the test with HCC-2998 colon. Further, the growth with KM12 colon was 99.5%.
`COc1ccc(Nc2nc(N/N=C/c3ccc(O)cc3)nc(Nc3ccc([N+](=O)[O-])cc3)n2)cc1`: the growth was 114% in the test with BT-549 breast; 116% in the test on MDA-MB-435 melanoma; 112% with SW-620 colon; 97.4% in the test with MCF7 breast; 105% in the test with HCT-116 colon; 102% with HCC-2998 colon. In the test with KM12 colon, the growth is 121%.
On to `Cn1c2c(c(=O)[nH]c1=O)NC1=C(C(=O)c3ccccc31)C1(C=C(O)c3ccccc31)N2` (stereo not given), for which the growth was 180% with BT-549 breast; 117% in the test with MDA-MB-435 melanoma; 123% with SW-620 colon; 91% in the test on MCF7 breast; 96.5% in the test on HCT-116 colon; 130% in the test with HCC-2998 colon. In addition, the growth in the test on KM12 colon is 104%.
`COc1ccc(/C=C2/SC(=O)N(CC(=O)N3CCN(c4cc5c(cc4F)c(=O)c(C(=O)O)cn5C4CC4)CC3)C2=O)cc1`: the growth is 96.1% with BT-549 breast; 102% in the test on MDA-MB-435 melanoma; 98.2% with SW-620 colon; 96% in the test with MCF7 breast; 100% in the test on HCT-116 colon; 105% in the test on HCC-2998 colon. Besides, in the test with KM12 colon, the growth is 105%.
As for `Cc1cc(Nc2ccc(OCc3ccccc3)cc2)nc2cc(O)ccc12`, the growth in the test on BT-549 breast is 69.7%; with MDA-MB-435 melanoma, 65.6%; in the test on SW-620 colon, 11%; in the test with MCF7 breast, 39.3%; in the test on HCT-116 colon, 30.6%; in the test with HCC-2998 colon, -34% (active). Further, the growth in the test with KM12 colon was 45.6%.
As to `COc1ccccc1C1=C(Br)C(=O)c2nc(C)ccc2C1=O`, the growth was 90.4% in the test with BT-549 breast; 104% in the test on MDA-MB-435 melanoma; 87.9% in the test with SW-620 colon; 90.8% in the test with MCF7 breast; 92.1% in the test with HCT-116 colon; 102% in the test on HCC-2998 colon. Also, the growth in the test on KM12 colon is 103%.
Regarding `O=C(Nc1ccc(N2CCNCC2)cc1)c1[nH]ncc1Nc1cc(C2CC2)ncn1`, the growth in the test with BT-549 breast was 42.9%; with MDA-MB-435 melanoma it was 50.6%; in the test with SW-620 colon it was 33.1%; in the test on MCF7 breast, 37%; with HCT-116 colon, 14.6%; in the test with HCC-2998 colon, 46.3%. Also, the growth with KM12 colon is 21.1%.
For the compound `C#CCn1cc(C=C2C(=O)N(C)C(=O)N(C)C2=O)c2cc(Cl)ccc21`, the growth in the test with BT-549 breast was 116%; in the test on MDA-MB-435 melanoma, 103%; in the test on SW-620 colon it was 99.5%; in the test on MCF7 breast, 100%; with HCT-116 colon, 109%; with HCC-2998 colon, 112%. In addition, in the test with KM12 colon, the growth is 104%.
Regarding `O=C(CSc1ccc2nnc(-c3cccc(F)c3)n2n1)Nc1ccc2c(c1)OCO2`, the growth was 88.3% in the test with BT-549 breast; 89.5% with MDA-MB-435 melanoma; 92.8% in the test with SW-620 colon; 36.4% in the test with MCF7 breast; 62.1% in the test on HCT-116 colon; 109% in the test with HCC-2998 colon. Further, the growth with KM12 colon was 73.5%.
For `N#CC(C#N)=Cc1c(-c2ccccc2)[nH]c2ccccc12`, the growth in the test with BT-549 breast was 56%; in the test on MDA-MB-435 melanoma it was 7.52% (active); in the test on SW-620 colon, 21.1%; in the test on MCF7 breast, 15.7%; in the test with HCT-116 colon, 30.4%; with HCC-2998 colon, 50.7%. For the same compound, in the test with KM12 colon, the growth is 27.4%.
Consider `CNCCNc1nc2ccccc2c2c(=O)c3cccc(OC)c3sc12`, for which the growth with BT-549 breast was 73.1%; with MDA-MB-435 melanoma it was -72.7% (active); in the test with SW-620 colon it was -80.1% (active); in the test on MCF7 breast it was -67.5% (active); in the test with HCT-116 colon, -68.2% (active); with HCC-2998 colon, -52.3% (active). The growth in the test on KM12 colon is -47.9% (active).
Consider `Cc1ccc2cc3c(N)c4c(C)ccc(C)c4nc3nc2c1`, for which the growth in the test on BT-549 breast was 53.9%; in the test on MDA-MB-435 melanoma, -70.3% (active); in the test on SW-620 colon it was 11.1%; with MCF7 breast, 37.9%; with HCT-116 colon, 24.5%; with HCC-2998 colon, 62%. Moreover, in the test with KM12 colon, the growth is 69.6%.
`CCCCc1c(CCC)c(=N)c2ccccc2n1C`: the growth with BT-549 breast is 88.1%; with MDA-MB-435 melanoma, 64.9%; in the test with SW-620 colon, 59%; in the test on MCF7 breast, 50.2%; in the test with HCT-116 colon, 64.1%; with HCC-2998 colon, 107%. Also, the growth in the test with KM12 colon was 77.2%.
On to `Brc1ccc(Nc2nc3ccccc3nc2Nc2ccc(Br)cc2)cc1`, for which the growth in the test on BT-549 breast was -12.6% (active); in the test on MDA-MB-435 melanoma it was -60.2% (active); in the test on SW-620 colon it was -69.9% (active); in the test on MCF7 breast it was 1.16% (active); in the test with HCT-116 colon it was -86.3% (active); in the test on HCC-2998 colon it was -56.5% (active). For the same compound, the growth with KM12 colon was -55.3% (active).
On to `COc1cc(C(C)n2cc(-c3ccccc3)nn2)ccc1OC1CCCCC1` (stereo not given), for which the growth is 69.3% in the test on BT-549 breast; 68.1% in the test with MDA-MB-435 melanoma; 75.5% in the test with SW-620 colon; 49.8% in the test with MCF7 breast; 42.5% with HCT-116 colon; 81.4% in the test with HCC-2998 colon. The growth with KM12 colon was 77.9%.
On to `COC(=O)c1cc2c(n1Cc1ccccc1)-c1oncc1CCC2`, for which the growth in the test on BT-549 breast is 79.6%; with MDA-MB-435 melanoma, -13% (active); with SW-620 colon, 34.7%; with MCF7 breast, 40.8%; in the test with HCT-116 colon, 57.4%; with HCC-2998 colon it was 76.2%. Further, the growth in the test on KM12 colon was 63%.
`O=C(CSc1ncccc1C(=O)O)Nc1ccc(Oc2ccccc2)cc1`: the growth in the test on BT-549 breast is 97.8%; with MDA-MB-435 melanoma, 105%; with SW-620 colon, 91.9%; in the test with MCF7 breast, 91.5%; with HCT-116 colon it was 96.9%; in the test with HCC-2998 colon, 102%. For the same compound, in the test on KM12 colon, the growth is 110%.
